In all, about 290,000 compounds went through this assay and about 4,200 (1.4%) were called active. This excerpt belongs to a sample that is enriched for actives. Values without a mark were called inactive.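 The calls were made as follows: active = binding response more than 3 SD above or below the average of its plate-row segment, actives on both sides; inconclusive = wells at one plate position flagged as instrument error; inactive = the rest.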

Chain of Mitogen-activated protein kinase kinase kinase 3 (Homo sapiens) (Q99759 whole entry, looked up): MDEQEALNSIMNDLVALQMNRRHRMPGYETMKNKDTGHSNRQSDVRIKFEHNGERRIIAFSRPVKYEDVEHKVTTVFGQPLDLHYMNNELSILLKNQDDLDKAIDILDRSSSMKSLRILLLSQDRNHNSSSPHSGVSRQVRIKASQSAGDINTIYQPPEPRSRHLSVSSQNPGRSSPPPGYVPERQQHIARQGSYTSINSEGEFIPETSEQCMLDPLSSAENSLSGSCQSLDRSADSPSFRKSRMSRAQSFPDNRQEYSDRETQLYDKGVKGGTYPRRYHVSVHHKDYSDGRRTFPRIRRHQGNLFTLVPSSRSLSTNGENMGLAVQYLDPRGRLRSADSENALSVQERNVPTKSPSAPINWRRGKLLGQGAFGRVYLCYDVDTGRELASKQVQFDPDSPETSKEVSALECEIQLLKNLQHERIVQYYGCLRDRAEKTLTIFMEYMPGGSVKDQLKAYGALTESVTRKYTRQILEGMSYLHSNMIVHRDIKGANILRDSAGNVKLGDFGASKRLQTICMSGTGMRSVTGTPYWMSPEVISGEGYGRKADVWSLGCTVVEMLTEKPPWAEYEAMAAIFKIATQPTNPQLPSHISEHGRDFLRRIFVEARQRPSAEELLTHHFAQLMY

The experiment concerns the target Mitogen-activated protein kinase kinase kinase 3 (Homo sapiens) (UniProt Q99759). The experiment is described as follows: modulators of MEKK3-MEK5 PB1 binding, primary screen, biochemical, wildtype MEKK3, multiplex bead flow cytometry, Alexa488-MEK5 (AID 1529).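 Also: Alexa488 bead fluorescence after subtracting the streptavidin-only scavenger bead signal.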 Conditions: bead-based flow cytometry, Alexa488-MEK5 binding to MEKK3; at 10 µM; actives lie on both sides; 0 = blocked by unlabeled MEK5, 100 = vehicle. In general terms: In flow cytometry, cells or beads pass a laser one at a time.
In the case of `Cc1ccc(OCC(=O)NCCCNC(=O)c2cccnc2)cc1C`, the binding response (% of control) is 99%.

Consider `COc1ccc(Cl)cc1NC(=O)CCS(=O)(=O)c1cc2c(cc1C)NC(=O)CO2`, for which the binding response (% of control) is 104%.

For `O=C(O)CCCC(=O)Nc1ccc(Oc2cccc(C(F)(F)F)c2)nc1`, the binding response (% of control) is 131% (active).

Regarding `O=C(NCCN1CCN(C(=O)c2cccc([N+](=O)[O-])c2)CC1)C(=O)NCc1ccc(Cl)cc1`, the binding response (% of control) was 105%.

On to `Cn1c(SCC(=O)N2CCCC2)nnc1-c1ccc2c(c1)OCO2`, for which the binding response (% of control) was 100%.

With `CCOC(=O)c1sc2nc(C)[nH]c(=O)c2c1C`, the binding response (% of control) was 97%.

`COc1cccc(NC(=O)COc2cc(C)cc3oc(=O)cc(C)c23)c1`: the binding response (% of control) is 103%.

Consider `CCn1c(SCC(=O)NC2=NCCS2)nnc1C(C)NC(=O)c1ccccc1F` (stereo not given), for which the binding response (% of control) is 95%.

With `COCC(C)NC(=O)COc1nncc2ccccc12` (stereo not given), the binding response (% of control) was 39% [inhibitor] (active).

For `CCCc1nnc(NC(=O)CCC(=O)NC2CC2)s1`, the binding response (% of control) was 96%.

In the case of `c1ccc(CCc2nc(-c3ccncc3)no2)cc1`, the binding response (% of control) was 105%.

As for `CCCc1nnc(SCC(=O)N2C(C)CCCC2C)n1CC` (stereo not given), the binding response (% of control) is 145% (active).

Regarding `COc1ccc(-c2[nH]ncc2CN(C)Cc2cc(C)[nH]n2)c(F)c1`, the binding response (% of control) is 102%.

For `CCc1nc2nc(C)c(NS(=O)(=O)c3ccc4c(c3)CCCC4)c(=O)n2[nH]1`, the binding response (% of control) was 101%.

Regarding `O=C(Nc1ccn(Cc2ccccc2)n1)c1cccc(F)c1`, the binding response (% of control) was 135% (active).

As for `O=C(N/N=C/c1ccccc1O)/C(=C/c1ccccc1)CCO`, the binding response (% of control) is 108%.

For the compound `CCOc1ccc(N(CC(=O)Nc2ccccc2F)S(=O)(=O)c2c(C)[nH]c(=O)[nH]c2=O)cc1`, the binding response (% of control) is 101%.

As to `Cc1cc(N2CCOCC2)nc2ccc(NC(=S)N3CCN(Cc4ccccc4)CC3)cc12`, the binding response (% of control) was 92%.

`O=C(Cc1cccs1)N/N=C/c1ccc(OCc2ccccc2)cc1`: the binding response (% of control) is 129% (active).

For the compound `Cc1ccccc1OCC(=O)Nc1ccc(N2CCN(C(=O)C(C)C)CC2)c(Cl)c1`, the binding response (% of control) was 122% (active).

In the case of `CC(=O)Cn1cnc2c(cnn2-c2ccccc2)c1=O`, the binding response (% of control) is 102%.

In the case of `N#C/C(=C/c1ccc(N2CCOCC2)o1)C(=O)N1CCOCC1`, the binding response (% of control) is 94%.

Regarding `CCO[C@H]1OC(C(=O)N2CCCCCCC2)=C[C@@H](c2ccc(C(F)(F)F)cc2)[C@@H]1CCCO`, the binding response (% of control) is 107%.

For `CCCN(CCC)c1nc2c(C)cccn2c(=O)c1/C=C1/SC(=S)N(Cc2ccco2)C1=O`, the binding response (% of control) was 32% [inhibitor] (active).

For `Cc1ccc(SCC(=O)Nc2ncc(C)s2)cc1`, the binding response (% of control) is 100%.

As to `COCCOC(=O)C1=C(C)Nc2nc(C)nn2C1c1ccccc1` (stereo not given), the binding response (% of control) is 97%.

Consider `CCCC[C@@H]1CN=C(N)N1CCCC`, for which the binding response (% of control) is 89%.

As for `CCCc1nn(C)c2c(=O)[nH]c(-c3cc(S(N)(=O)=O)ccc3OCC)nc12`, the binding response (% of control) is 103%.

In the case of `COc1cccc(NC(=S)NCc2ccccn2)c1`, the binding response (% of control) is 143% (active).

On to `COc1cccc(C(=O)OCc2cc(=O)oc3c(C)c(C)ccc23)c1OC`, for which the binding response (% of control) is 103%.

For `Cc1ccc(N(CCC(=O)O)S(=O)(=O)c2cccc(C(F)(F)F)c2)cc1`, the binding response (% of control) is 3% [inhibitor] (active).

In the case of `CN(c1ccc(C(=O)NCCC2=CCCCC2)cc1)S(C)(=O)=O`, the binding response (% of control) was 100%.

As to `O=C(NC(=S)Nc1ccc(Cl)cc1Cl)C1CC1`, the binding response (% of control) is 100%.

As for `Cc1cc(=O)oc2cc(OC(C)C(=O)NCCc3ccc(S(N)(=O)=O)cc3)ccc12` (stereo not given), the binding response (% of control) is 100%.

On to `O=C(Cc1cccs1)Nc1cccc(-c2nc3ccccc3[nH]2)c1`, for which the binding response (% of control) is 107%.

In the case of `Cc1ncc(CC(=O)n2cc(C(=O)c3cc(Cl)ccc3O)cn2)s1`, the binding response (% of control) was 109%.

`O=C(NCC1CCCCC1)c1cc(S(=O)(=O)N2CCCCC2)ccc1N1CCOCC1`: the binding response (% of control) was 4% [inhibitor] (active).

Consider `CN(Cc1ccccc1Cl)C(=O)C1CCC(=O)N(CCc2cccc(F)c2)C1` (stereo not given), for which the binding response (% of control) is 102%.

Take `CC(C)(C)OC(=O)NNc1c2ccccc2nc2ccccc12`: the binding response (% of control) is 91%.

With `COc1cccc2sc(N(CCCN(C)C)C(=O)C(c3ccccc3)c3ccccc3)nc12`, the binding response (% of control) is 111%.

`O=C(NCc1ccccc1Cl)c1csc2c1CCCCC2`: the binding response (% of control) is 96%.

Turning to `COc1ccc(NC(=O)NNC(=O)COc2cc(C)c(Cl)c(C)c2)c(OC)c1`, the binding response (% of control) is 105%.

Regarding `COc1ccc(CNC(=O)[C@@H]2CC=C[C@@H]3CCN(C4CC4)C(=O)[C@@H]32)cc1`, the binding response (% of control) was 101%.

For the compound `CC(O)c1cccc(NC(=O)Cc2cccc3ccccc23)c1` (stereo not given), the binding response (% of control) was 102%.

In the case of `CC(C)(C)NC(=O)Cn1cnc2cc([N+](=O)[O-])ccc2c1=O`, the binding response (% of control) is 95%.

`Cn1c(=O)c2c(nc(NCCc3ccccc3)n2Cc2ccccc2)n(C)c1=O`: the binding response (% of control) is 96%.

With `O=C(N/N=C/c1cccnc1)c1cc2ccccc2cc1O`, the binding response (% of control) was 99%.

In the case of `CCOC(=O)Cn1c(O)c(N=NC(=O)CNC(=O)Cc2ccccc2)c2ccccc21`, the binding response (% of control) is 99%.

For the compound `Cc1ccc(O)c(/C=N/NC(=O)COc2ccc3c(C)cc(=O)oc3c2)c1`, the binding response (% of control) is 99%.

In the case of `Cc1nn(-c2ccccc2)c(C)c1NC(=O)COc1ccc(Cl)cc1Cl`, the binding response (% of control) was 104%.

Take `Cc1ccc(NC(=O)Cc2nnc(SCC(=O)Nc3nncs3)n2C)cc1`: the binding response (% of control) is 97%.

As to `CCOC(=O)CC1C(=O)NCCN1c1nc2c(C)cccn2c(=O)c1/C=C1\SC(=S)N(C(C)CC)C1=O` (stereo not given), the binding response (% of control) was 93%.

On to `CCOc1ccccc1NC(=O)COc1ccc(S(=O)(=O)N2CCCC2)cc1`, for which the binding response (% of control) is 98%.

For the compound `Cc1nnc(SCc2cccc(Cl)c2)n(N)c1=O`, the binding response (% of control) is 98%.

For the compound `O=C(COc1ccccc1Cl)Nc1ccc(C(=O)c2ccc(C(=O)O)cc2)cc1`, the binding response (% of control) was 104%.

Turning to `CCC(C)NC(=O)C1c2ccccc2Oc2ccccc21` (stereo not given), the binding response (% of control) was 71%.

With `CCOc1ccc(C(=O)Nc2ccc(CN3CCOCC3)cc2)cc1Cl`, the binding response (% of control) is 103%.

On to `CC(C)Oc1ccc(CCC(=O)NNC(=S)NCc2ccccc2)cc1`, for which the binding response (% of control) is 95%.

Regarding `Cc1cccc(OCCNC(=O)CSc2ccc(C(F)(F)F)cc2[N+](=O)[O-])c1`, the binding response (% of control) was 133% (active).

For the compound `C=C(C)C1CC=C(C)/C(=N/NC(=O)CCCNc2cccc(C)c2)C1` (stereo not given), the binding response (% of control) was 97%.

The values above are taken from PubChem BioAssay AID1529 (NMMLSC, 2009).
